Source: PubChem BioAssay (Tox21)
Records with an inconclusive call do not appear. Calls of active or inactive are those of the source. Unless noted, calls follow the shape of the dose curve; as a rule, active = well fitted curve in the direction sought with a large enough effect in the repeat runs; inconclusive = weak or mixed curves; inactive = no such curve, though single readings can be large; an effect the other way counts as inactive or inconclusive.

Legend:
[1] = qHTS assay to identify small molecule antagonists of the glucocorticoid receptor (GR) signaling pathway - cell viability counter screen (AID 720693); also: nearly all actives have a fitted effect of over 55% in size
[2] = qHTS assay to identify small molecule antagonists of the androgen receptor (AR) signaling pathway - cell viability counter screen (AID 743033; also: nearly all actives have a fitted effect of over 45% in size)
[3] = qHTS assay to identify small molecule antagonists of the androgen receptor (AR) signaling pathway using the MDA cell line - cell viability counter screen (AID 743041; also: nearly all actives have a fitted effect of over 45% in size)
Procedure, shortened: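 R1881-driven MDA-kb2 AR-luc cells, 3,000/well, were dosed with library compounds for 16 h; cell health came from CellTiter-Fluor fluorescence in the reporter wells.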

[4] = qHTS assay to identify small molecule antagonists of the thyroid receptor (TR) signaling pathway - cell viability counter screen (AID 743064); also: nearly all actives have a fitted effect of over 50% in size
Procedure, shortened: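 Rat GH3 pituitary tumor cells stably expressing two TR response elements driving luciferase were plated, rested 4 h, then dosed with library compounds and T3 (1 nM final). After 23.5 h at 37 °C, CellTiter-Fluor was added for 30 min and fluorescence recorded.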

[5] = qHTS assay to identify small molecule antagonists of the thyroid receptor (TR) signaling pathway (AID 743065); also: series mostly up to about 70 µM; nearly all actives have a fitted effect of over 55% in size
Procedure, shortened: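 Antagonism measured as loss of luciferase signal in GH3 cells stably carrying a TRE-luciferase reporter, co-treated with compound and T3 (1 nM final) for 23.5 h at 37 C. Viability was read in the same well by CellTiter-Fluor.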

[6] = tested on: thyroid hormone receptor (rat, GH3 cells); assay: qHTS assay to identify small molecule agonists of the thyroid receptor (TR) signaling pathway (AID 743066; calls by dose curve)
[7] = target: Estrogen receptor (Homo sapiens) (UniProt P03372); assay: qHTS assay to identify small molecule antagonists of the estrogen receptor alpha (ER-alpha) signaling pathway (AID 743069; active = well fitted curve in the direction sought with a large enough effect in the signal ratio in the repeat runs, not every such curve was filed as active; the % refers to the signal ratio)
Sequence of Estrogen receptor (Homo sapiens) (P03372 whole entry, looked up): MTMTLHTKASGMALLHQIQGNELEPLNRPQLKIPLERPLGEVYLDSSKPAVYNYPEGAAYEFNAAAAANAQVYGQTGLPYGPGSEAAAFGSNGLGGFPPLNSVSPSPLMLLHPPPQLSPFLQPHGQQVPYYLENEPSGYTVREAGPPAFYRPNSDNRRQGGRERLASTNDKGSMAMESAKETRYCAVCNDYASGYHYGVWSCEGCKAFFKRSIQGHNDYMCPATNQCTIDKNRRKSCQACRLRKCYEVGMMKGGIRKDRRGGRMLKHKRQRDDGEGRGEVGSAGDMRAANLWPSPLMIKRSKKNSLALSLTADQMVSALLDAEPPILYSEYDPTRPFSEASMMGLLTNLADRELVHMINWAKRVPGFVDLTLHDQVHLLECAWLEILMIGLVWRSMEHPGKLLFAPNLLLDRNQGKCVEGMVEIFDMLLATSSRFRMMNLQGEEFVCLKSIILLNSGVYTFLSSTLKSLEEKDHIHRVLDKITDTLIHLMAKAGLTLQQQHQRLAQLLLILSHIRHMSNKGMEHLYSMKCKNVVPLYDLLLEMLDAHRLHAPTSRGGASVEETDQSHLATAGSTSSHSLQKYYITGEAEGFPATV
Procedure, shortened: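 Compound effects are measured against 17beta-estradiol stimulation in HEK293 cells with a UAS-controlled beta-lactamase reporter for ER-alpha. Exposure lasts 18 hr at 37C; LiveBLAzer B/G FRET substrate follows for 2 hr at room temperature.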

[8] = qHTS assay to identify small molecule antagonists of the estrogen receptor alpha (ER-alpha) signaling pathway - cell viability counter screen (AID 743074; calls by dose curve;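 also: HEK293 cells carrying ER-alpha-UAS-bla reporter stimulated with 17beta-estradiol; nearly all actives have a fitted effect of over 45% in size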)
[9] = target: Estrogen receptor (Homo sapiens) (UniProt P03372); assay: qHTS assay to identify small molecule agonists of the estrogen receptor alpha (ER-alpha) signaling pathway (AID 743075; calls by dose curve)
[10] = target: Estrogen receptor (Homo sapiens) (UniProt P03372); assay: qHTS assay to identify small molecule agonists of the estrogen receptor alpha (ER-alpha) signaling pathway using the BG1 cell line (AID 743079); also: nearly all actives have a fitted effect of over 20% in size
[11] = qHTS assay to identify small molecule antagonists of the estrogen receptor alpha (ER-alpha) signaling pathway using the BG1 cell line (AID 743080; calls by dose curve;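 also: BG1 cells stimulated with 17beta-estradiol alongside compound; series mostly up to about 70 µM; nearly all actives have a fitted effect of over 25% in size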)
Procedure, shortened: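 After 5 days in phenol-red-free 10% charcoal-stripped FBS medium, BG1-Luc-4E2 cells were seeded, left 24 h at 37 C, co-treated with compounds and 17beta-estradiol for 21.5 h, then assayed for viability and luciferase.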

[12] = qHTS assay to identify small molecule antagonists of the estrogen receptor alpha (ER-alpha) signaling pathway using the BG1 cell line - cell viability counter screen (AID 743081);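 also: compound given together with 17beta-estradiol as the ER stimulus; series mostly up to about 70 µM; nearly all actives have a fitted effect of over 45% in size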
Aromatase (Homo sapiens) = Aromatase (Homo sapiens) (UniProt P11511); assay: qHTS assay to identify aromatase inhibitors (AID 743083); also: series mostly up to about 70 µM; nearly all actives have a fitted effect of over 55% in size
Sequence of Aromatase (Homo sapiens) (P11511 whole entry, looked up): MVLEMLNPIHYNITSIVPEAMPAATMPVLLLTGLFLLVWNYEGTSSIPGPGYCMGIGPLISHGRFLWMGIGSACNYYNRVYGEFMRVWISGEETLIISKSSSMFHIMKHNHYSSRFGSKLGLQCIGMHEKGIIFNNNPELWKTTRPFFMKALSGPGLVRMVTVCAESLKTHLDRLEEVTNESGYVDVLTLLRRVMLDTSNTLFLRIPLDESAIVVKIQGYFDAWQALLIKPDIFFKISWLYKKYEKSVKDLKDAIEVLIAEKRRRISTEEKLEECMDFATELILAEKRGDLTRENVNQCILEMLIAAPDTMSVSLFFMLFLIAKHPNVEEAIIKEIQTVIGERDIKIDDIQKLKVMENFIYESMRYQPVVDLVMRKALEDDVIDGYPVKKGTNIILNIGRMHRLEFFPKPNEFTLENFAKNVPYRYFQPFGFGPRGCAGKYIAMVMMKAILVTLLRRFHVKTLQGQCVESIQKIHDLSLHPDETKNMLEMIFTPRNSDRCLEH

[13] = qHTS assay for identifying genotoxic compounds that show differential cytotoxicity against isogenic chicken DT40 cell lines with known DNA damage response pathways - Rad54/Ku70 mutant cell line (AID 743015); also: nearly all actives have a fitted effect of over 60% in size
% is scaled to controls: 0 for no effect and ±100 for the full control effect.

CC/C=C\CCCCCCCCCCOC(C)=O
inactive: outcome [1] | outcome [2] | outcome [3] | Potency [4] | Potency [5] | Potency [6] | outcome [7] | Potency [8] | Potency [9] | Potency [10] | Potency [11] | outcome [12] | Potency (Aromatase (Homo sapiens))

CN(C)CCCN(C)C
inactive: viability change, negative = cytotoxic [1] 3.46% [at 7.04 µM] | activity change, negative = cytotoxicity [13] 3.34% [at 8.55 µM] | activity change, negative = cytotoxicity [2] 3.01% [at 7.04 µM] | viability change, negative = cytotoxic [3] 5.47% [at 8.47 µM] | activity change, negative = cytotoxic [4] 20.5% [at 8.44 µM] | activity, negative = inhibition [5] 0.44% [at 8.44 µM] | activation [6] -3.73% [at 8.08 µM] | activity, negative = inhibition [7] 3.46% [at 6.71 µM] | activity, negative = cytotoxicity [8] 12.6% [at 6.72 µM] | activation [9] -1.03% [at 6.71 µM] | activation [10] -6.84% [at 8.47 µM] | activity change, negative = inhibition [11] 2.33% [at 8.47 µM] | activity change, negative = cytotoxicity [12] 12.4% [at 8.47 µM] | activity, negative = inhibition (Aromatase (Homo sapiens)) 7.56% [at 8.47 µM]

Cc1nc2ccc(Cl)cc2[nH]1
inactive: outcome [1] | Potency [13] | outcome [2] | outcome [3] | Potency [4] | Potency [5] | Potency [6] | Potency [8] | Potency [9] | Potency [10] | Potency [11] | outcome [12] | Potency (Aromatase (Homo sapiens))
